Wnt bcat act: activators of Wnt/beta-catenin signaling; Wnt/beta-catenin reporter cell assay, activator, plate reader; 300,000 tested, 1.2% active; activation, % at 9.35 µM; in the data active = activation above about 30%, passing the limit was not always enough; inconclusive = no clear call, values can overlap the other calls;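 also: 0% = neutral control wells and 100% = positive control wells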
Rtt109 HAT inh: blocks Candida albicans Rtt109/Vps75 acetyltransferase activity | Q5AAJ8 | AID 540336 | 330,000 tested, 0.16% active | inhibition, % at 34.9 µM | purified Rtt109/Vps75, ThioGlo CoA-SH fluorescence, 4 h;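 active = inhibition of at least 50% in every replicate; inconclusive = best replicate reaches 50% inhibition but some replicates fall short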
Target sequence (Q5AAJ8 whole entry, looked up): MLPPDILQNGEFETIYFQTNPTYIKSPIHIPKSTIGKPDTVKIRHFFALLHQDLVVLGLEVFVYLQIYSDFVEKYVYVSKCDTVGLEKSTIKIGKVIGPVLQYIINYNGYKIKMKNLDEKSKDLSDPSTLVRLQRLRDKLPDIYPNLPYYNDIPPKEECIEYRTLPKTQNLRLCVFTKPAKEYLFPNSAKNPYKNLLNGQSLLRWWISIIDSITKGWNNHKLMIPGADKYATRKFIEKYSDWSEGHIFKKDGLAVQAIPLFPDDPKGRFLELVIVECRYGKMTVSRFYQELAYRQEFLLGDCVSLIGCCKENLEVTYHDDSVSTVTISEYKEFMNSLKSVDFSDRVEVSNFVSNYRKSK
Statin myotox sup: suppression of simvastatin myotoxicity | C2C12 myotubes + simvastatin, ATP luminescence, 48 h; scaled: DMSO 0, geranylgeraniol control 100 | rescue of ATP level, % at 7.49 µM | 330,000 tested, 0.78% active;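 active = mean ATP rescue above about 67%, or every replicate alone reaching that limit, limit read from the data, passing the limit was not always enough; inconclusive = no clear call, values can overlap the other calls; inactive = mean under the limit and some replicate under it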;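 also: myotubes were challenged with 10 µM simvastatin during compound exposure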
MITF act: activators of MITF-driven TRPM1 promoter activity in SK-MEL-5 cells. 300,000 tested, 0.75% active. AID 588334. SK-MEL-5 TRPM1-promoter luciferase, 24 h; % of positive control, neutral wells = 0. activation, % at 12.5 µM;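 active = mean activation of at least 80% with every replicate also reaching 80%; inconclusive = mean reaches 80% but some replicate falls short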;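 also: 0% = neutral control wells and 100% = parthenolide positive control wells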
esBAF inh: SWI/SNF esBAF complex inhibition; mouse ES cells, Bmi1-luciferase knock-in reporter, 24 h; 100% = twice the neutral-well signal; reporter increase, % at 12.5 µM; 350,000 tested, 2% active; in the data active = activation above about 40%; inconclusive = no clear call, values can overlap the other calls;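 also: 0% = median of the plate's neutral control wells and 100% = double that signal; a rise in the Bmi1 reporter signal indicates esBAF inhibition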
Starred values were filed as active, the others as inactive. In the library only some 3.1% were active in any assay of this set; here they are far more common.

How did O=C(N[C@H]1/C=C\[C@@H](O)CCCC1)OCc1ccccc1 do in these assays?
Wnt bcat act: 4.1; Rtt109 HAT inh: -9.4; Statin myotox sup: 7.7; MITF act: 97.8*; esBAF inh: 69.5*

Results for CC1CCc2sc(C(=O)NC(C)C3CCCO3)cc2C1 (stereo not given) ?
Wnt bcat act: 2.3; Rtt109 HAT inh: 0.3; MITF act: 29.5

Results for O=C(CSc1nc(-c2ccco2)cc(C(F)(F)F)n1)NCCc1ccccc1 ?
Rtt109 HAT inh: 8.4; Statin myotox sup: 89.3*; MITF act: -2.6; esBAF inh: -1.4

What do the screens show for `COc1ccc(NC(=O)c2ccc(NC(=O)c3ccco3)cc2)c(OC)c1`?
Wnt bcat act: 1.1; Rtt109 HAT inh: -5.3; Statin myotox sup: 10.1; MITF act: -0.4; esBAF inh: 5.5

Results for Cc1ccccc1C(=O)Nc1ccc(Br)cn1 ?
Rtt109 HAT inh: -1.1; Statin myotox sup: -51.5; MITF act: 96.1*; esBAF inh: inconclusive

What do the screens show for `CC(=O)N(C)C[C@H]1Oc2ncc(C#CC(C)(C)O)cc2C(=O)N([C@@H](C)CO)C[C@@H]1C`?
Statin myotox sup: -1.8; esBAF inh: 4.1

How did Clc1ccccc1OCCCOc1cccc2cccnc12 do in these assays?
Wnt bcat act: 16.7; Rtt109 HAT inh: -8.6; Statin myotox sup: -5.5; esBAF inh: 55.4*

How did Cn1c(NC(=S)Nc2ccccc2)nc2ccccc21 do in these assays?
Wnt bcat act: 40.5*; Rtt109 HAT inh: 23.0; MITF act: 4.9

What do the screens show for `Cc1cc(C)cc(NC(=O)NC(C)C2CCCO2)c1` (stereo not given)?
Wnt bcat act: -2.0; Rtt109 HAT inh: 56.4*; MITF act: 9.2

What do the screens show for `O=C(C[C@@H]1C[C@H]2c3cc(NC(=O)C4CCC4)ccc3O[C@H]2[C@H](CO)O1)NCc1cc(F)ccc1F`?
Statin myotox sup: -0.5; esBAF inh: 0.8

What do the screens show for `CCOC(=O)c1ccc2c(c1)NCc1cccc(OC)c1O2`?
Wnt bcat act: 24.4; Rtt109 HAT inh: 0.2; Statin myotox sup: 1.7; MITF act: 44.6; esBAF inh: 58.1*

How did COc1cc(-c2nnn(Cc3ccccc3C)n2)cc(OC)c1OC do in these assays?
Wnt bcat act: 0.5; Rtt109 HAT inh: 2.6; Statin myotox sup: 31.5; MITF act: -7.6; esBAF inh: 3.6

How did O=C(CSc1nc2ccccc2[nH]1)Nc1ccc2c(c1)OCCO2 do in these assays?
Rtt109 HAT inh: -3.1; Statin myotox sup: 117.4*; MITF act: 14.8; esBAF inh: 17.0

Results for Cc1ccc(S(=O)(=O)N(C)C[C@@H]2OCCCC[C@H](C)Oc3ccc(N(C)C)cc3C(=O)N([C@H](C)CO)C[C@@H]2C)cc1 ?
Statin myotox sup: 18.8; esBAF inh: 7.5

How did O=C(Nc1ccccc1N1CCOCC1)c1cc2ccccc2o1 do in these assays?
Wnt bcat act: 7.1; Rtt109 HAT inh: -4.7; Statin myotox sup: -17.0; MITF act: 8.7; esBAF inh: 16.7

What do the screens show for `Cc1cc(N(C)C)ccc1N=Nc1ccc2ncccc2c1`?
Wnt bcat act: 42.4*; Rtt109 HAT inh: 2.7; Statin myotox sup: -33.0; MITF act: 27.7; esBAF inh: 21.3

How did Cc1ccc(CNC(=O)C2CC(c3cc(C(F)(F)F)cc(C(F)(F)F)c3)=NO2)o1 (stereo not given) do in these assays?
Wnt bcat act: -13.0; Rtt109 HAT inh: -6.0; Statin myotox sup: -22.7; MITF act: -14.8; esBAF inh: -15.3

Results for O=C(c1ccc(N2CCOCC2)cc1)c1cccs1 ?
Wnt bcat act: 41.6*; esBAF inh: -7.2

What do the screens show for `Cc1cccc(-n2c(O)c(/C=N/NC(=O)c3ccccc3Cl)c3ccccc3c2=O)n1`?
Wnt bcat act: -5.5; Rtt109 HAT inh: 64.4*; MITF act: -10.7

Results for COc1ccc(-c2nn(-c3ccccc3)cc2/C=C(\CC(=O)O)c2nc3ccccc3s2)cc1OC ?
Wnt bcat act: 10.9; Rtt109 HAT inh: 8.9; Statin myotox sup: -13.1; MITF act: 12.8; esBAF inh: 40.3*

How did COc1ccc(-c2cc3cc(F)ccc3cn2)cc1 do in these assays?
Wnt bcat act: 43.3*; Rtt109 HAT inh: 1.4; Statin myotox sup: 6.9; MITF act: 67.1; esBAF inh: 5.1

How did O=C1c2ccccc2C(=Cc2cccnc2)c2ccccc21 do in these assays?
Wnt bcat act: -4.2; Statin myotox sup: 4.6; esBAF inh: 20.3

How did Fc1cccc(Nc2nc3ccccc3n3nnnc23)c1 do in these assays?
Wnt bcat act: 5.3; Rtt109 HAT inh: 22.3; Statin myotox sup: -11.3; MITF act: 4.6; esBAF inh: 8.3

What do the screens show for `COc1ccc(C(=O)Nn2c(SCC(=O)c3ccccc3)nc3ccccc3c2=O)cc1`?
Rtt109 HAT inh: 4.8

What do the screens show for `CCc1ccc(C(=O)N/N=C(\C)c2cccnc2)s1`?
Wnt bcat act: 10.6; Rtt109 HAT inh: -6.7; Statin myotox sup: -0.7; MITF act: 109.1*; esBAF inh: 43.3*

How did CCOc1cccc2sc(N(CCN(C)C)C(=O)c3ccc4ccccc4c3)nc12 do in these assays?
Rtt109 HAT inh: inconclusive; Statin myotox sup: 1.8; MITF act: 2.3; esBAF inh: -5.1

What do the screens show for `O=C(C[n+]1cc(-c2ccc(Cl)c(Cl)c2)n2c1CCC2)N1c2ccccc2Sc2ccccc21`?
Wnt bcat act: -2.2; Rtt109 HAT inh: 57.1*; MITF act: -1.3

What do the screens show for `CCOC(=O)c1ccc(/[N+]([O-])=C/c2ccccc2)cc1`?
Wnt bcat act: 18.6; Rtt109 HAT inh: -6.5; Statin myotox sup: -9.0; MITF act: 57.5; esBAF inh: 53.1*

How did CS(=O)(=O)NN1C(=O)c2ccccc2NC1c1cc2ccccc2nc1Cl (stereo not given) do in these assays?
Wnt bcat act: 52.1*; Rtt109 HAT inh: -4.1; Statin myotox sup: 18.3; MITF act: 5.2; esBAF inh: 89.3*

What do the screens show for `CCCCCCCCCC(=O)N1CCN(c2cc3c(cc2F)c(=O)c(C(=O)O)cn3CC)CC1`?
Wnt bcat act: -0.8; Rtt109 HAT inh: -4.1; Statin myotox sup: -1.4; MITF act: -10.0; esBAF inh: -1.0

How did O=C(Nc1ccc(S(=O)(=O)N2CCOCC2)cc1)c1ccc2c(c1)OCO2 do in these assays?
Wnt bcat act: 15.7; Rtt109 HAT inh: 0.0; Statin myotox sup: -6.1; MITF act: 14.6; esBAF inh: 5.4

Results for Cc1ccccc1Nc1nc(N)nc(COC(=O)[C@@H](NC(=O)c2ccco2)C(C)C)n1 ?
Wnt bcat act: -2.5; Rtt109 HAT inh: -0.3; MITF act: -1.5

Results for O=c1nc(N/N=C/c2c[nH]c3ccccc23)cn[nH]1 ?
Wnt bcat act: 40.9*; Rtt109 HAT inh: -5.6; MITF act: 57.4

Results for c1ccc2nc(-c3nc4ccccc4o3)ccc2c1 ?
Wnt bcat act: 2.6; Rtt109 HAT inh: -0.9; Statin myotox sup: -130.6; MITF act: -51.2; esBAF inh: -5.2

Results for C[C@@H]1CN([C@H](C)CO)S(=O)(=O)c2ccc(C#CC3CC3)cc2O[C@H]1CN(C)Cc1cncnc1 ?
Statin myotox sup: -101.0

Results for CNS(=O)(=O)c1cccc(C(=O)OCC(=O)c2cc(C)n(CC3CCCO3)c2C)c1 (stereo not given) ?
Wnt bcat act: 10.5; Rtt109 HAT inh: -5.1; Statin myotox sup: 8.8; MITF act: 32.8; esBAF inh: -5.6

High-throughput results deposited in PubChem by Broad Institute.
